Laboratory results: the supplement of paper PMC12282887
± gives the standard deviation of the averaged measurements.

Key:
Assay in all cases: promoter activity interaction Z-score (Lux/OD deviation from empty-vector control); higher = stronger promoter induction by the compound
[1] = system: E. coli BW25113 acrABp lux reporter
Procedure, shortened: (§1)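 E. coli BW25113 (wild type or marA, soxS or rob deletion) carrying low-copy luxCDABE promoter reporters grew in 40 µl LB Lennox in 384-well plates at 37°C. Each compound was tested at four 1:2 dilutions in biological duplicates. OD600 and luminescence were read every 30 min for 12 h. Areas were taken over 0–8 h (wild type) or 1–9 h (mutants), and wells below 10% of median growth area were removed. The score is the Z-transformed residual of growth-normalised luminescence fitted against the empty-vector control.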

[2] = system: E. coli BW25113 marRABp lux reporter
Procedure, shortened: as §1

[3] = system: E. coli BW25113 micFp lux reporter
Procedure, shortened: as §1

[4] = system: E. coli BW25113 ompFp lux reporter
Procedure, shortened: as §1

[5] = system: E. coli BW25113 robp lux reporter
Procedure, shortened: as §1

[6] = system: E. coli BW25113 soxSp lux reporter
Procedure, shortened: as §1

[7] = system: E. coli BW25113 tolCp lux reporter
Procedure, shortened: as §1

[8] = 6.9 µg/ml, genetic background: wild type
[9] = 6.9 µg/ml, genetic background: ΔmarA
[10] = 6.9 µg/ml, genetic background: Δrob
[11] = 6.9 µg/ml, genetic background: ΔsoxS
[12] = 13.8 µg/ml, genetic background: wild type
[13] = 13.8 µg/ml, genetic background: ΔmarA
[14] = 13.8 µg/ml, genetic background: Δrob
[15] = 13.8 µg/ml, genetic background: ΔsoxS
[16] = 27.5 µg/ml, genetic background: wild type
[17] = 27.5 µg/ml, genetic background: ΔmarA
[18] = 27.5 µg/ml, genetic background: Δrob
[19] = 27.5 µg/ml, genetic background: ΔsoxS
[20] = 55 µg/ml, genetic background: wild type
[21] = 55 µg/ml, genetic background: ΔmarA
[22] = 55 µg/ml, genetic background: Δrob
[23] = 55 µg/ml, genetic background: ΔsoxS

CCCC(=O)O [Butyrate]
promoter activity interaction Z-score [1, 8]: -0.186 ± 0.091 | promoter activity interaction Z-score [1, 9]: -0.105 ± 0.089 | promoter activity interaction Z-score [1, 10]: -0.0421 ± 0.058 | promoter activity interaction Z-score [1, 11]: 0.455 ± 0.31 | promoter activity interaction Z-score [1, 12]: 0.0203 ± 0.11 | promoter activity interaction Z-score [1, 13]: 0.0848 ± 0.57 | promoter activity interaction Z-score [1, 14]: 0.344 ± 0.08 | promoter activity interaction Z-score [1, 15]: -0.00445 ± 0.01 | promoter activity interaction Z-score [1, 16]: -0.32 ± 0.15 | promoter activity interaction Z-score [1, 17]: 0.724 ± 0.18 | promoter activity interaction Z-score [1, 18]: -0.04 ± 0.27 | promoter activity interaction Z-score [1, 19]: 0.471 ± 0.41 | promoter activity interaction Z-score [1, 20]: 0.0224 ± 0.013 | promoter activity interaction Z-score [1, 21]: 0.369 ± 0.73 | promoter activity interaction Z-score [1, 22]: 0.3 ± 0.086 | promoter activity interaction Z-score [1, 23]: 0.561 ± 1.1 | promoter activity interaction Z-score [2, 8]: -0.205 ± 0.013 | promoter activity interaction Z-score [2, 9]: -0.16 ± 0.12 | promoter activity interaction Z-score [2, 10]: 0.206 ± 0.17 | promoter activity interaction Z-score [2, 11]: 0.201 ± 0.094 | promoter activity interaction Z-score [2, 12]: -0.136 ± 0.0092 | promoter activity interaction Z-score [2, 13]: 0.187 ± 0.35 | promoter activity interaction Z-score [2, 14]: 0.0966 ± 0.16 | promoter activity interaction Z-score [2, 15]: 0.00738 ± 0.051 | promoter activity interaction Z-score [2, 16]: -0.429 ± 0.012 | promoter activity interaction Z-score [2, 17]: -0.0336 ± 0.044 | promoter activity interaction Z-score [2, 18]: 0.0375 ± 0.0006 | promoter activity interaction Z-score [2, 19]: 0.0783 ± 0.13 | promoter activity interaction Z-score [2, 20]: -0.383 ± 0.07 | promoter activity interaction Z-score [2, 21]: -0.0286 ± 0.24 | promoter activity interaction Z-score [2, 22]: 0.0661 ± 0.17 | promoter activity interaction Z-score [2, 23]: 0.114 ± 0.15 | promoter activity interaction Z-score [3, 8]: -0.053 ± 0.54 | promoter activity interaction Z-score [3, 9]: -0.02 ± 0.084 | promoter activity interaction Z-score [3, 10]: 0.0084 ± 0.082 | promoter activity interaction Z-score [3, 11]: -0.0289 ± 0.27 | promoter activity interaction Z-score [3, 12]: 0.0525 ± 0.25 | promoter activity interaction Z-score [3, 13]: 0.104 ± 0.01 | promoter activity interaction Z-score [3, 14]: -0.131 ± 0.024 | promoter activity interaction Z-score [3, 15]: 0.104 ± 0.51 | promoter activity interaction Z-score [3, 16]: -0.317 ± 0.084 | promoter activity interaction Z-score [3, 17]: 0.0463 ± 0.13 | promoter activity interaction Z-score [3, 18]: -0.0949 ± 0.063 | promoter activity interaction Z-score [3, 19]: 0.336 ± 0.088 | promoter activity interaction Z-score [3, 20]: -0.235 ± 0.24 | promoter activity interaction Z-score [3, 21]: -0.118 ± 0.0028 | promoter activity interaction Z-score [3, 22]: -0.0628 ± 0.18 | promoter activity interaction Z-score [3, 23]: -0.082 ± 0.078 | promoter activity interaction Z-score [4, 8]: -0.311 ± 0.047 | promoter activity interaction Z-score [4, 9]: -0.076 ± 0.29 | promoter activity interaction Z-score [4, 10]: 0.0244 ± 0.24 | promoter activity interaction Z-score [4, 11]: -0.0786 ± 0.12 | promoter activity interaction Z-score [4, 12]: -0.231 ± 0.022 | promoter activity interaction Z-score [4, 13]: 0.259 ± 0.068 | promoter activity interaction Z-score [4, 14]: 0.303 ± 0.041 | promoter activity interaction Z-score [4, 15]: 0.34 ± 0.31 | promoter activity interaction Z-score [4, 16]: -0.53 ± 0.22 | promoter activity interaction Z-score [4, 17]: -0.0799 ± 0.19 | promoter activity interaction Z-score [4, 18]: 0.0179 ± 0.31 | promoter activity interaction Z-score [4, 19]: 0.623 ± 0.35 | promoter activity interaction Z-score [4, 20]: 0.0627 ± 0.12 | promoter activity interaction Z-score [4, 21]: 0.515 ± 0.0087 | promoter activity interaction Z-score [4, 22]: 0.664 ± 0.45 | promoter activity interaction Z-score [4, 23]: 0.842 ± 0.3 | promoter activity interaction Z-score [5, 8]: 0.406 ± 0.012 | promoter activity interaction Z-score [5, 9]: -0.648 ± 0.21 | promoter activity interaction Z-score [5, 10]: 0.484 ± 0.27 | promoter activity interaction Z-score [5, 11]: 0.116 ± 0.23 | promoter activity interaction Z-score [5, 12]: 0.00618 ± 0.49 | promoter activity interaction Z-score [5, 13]: 0.268 ± 0.098 | promoter activity interaction Z-score [5, 14]: 0.377 ± 0.92 | promoter activity interaction Z-score [5, 15]: 0.84 ± 0.41 | promoter activity interaction Z-score [5, 16]: -0.708 ± 0.16 | promoter activity interaction Z-score [5, 17]: -0.0714 ± 0.84 | promoter activity interaction Z-score [5, 18]: -0.162 ± 0.23 | promoter activity interaction Z-score [5, 19]: 0.234 ± 0.13 | promoter activity interaction Z-score [5, 20]: 0.0368 ± 0.57 | promoter activity interaction Z-score [5, 21]: -0.0155 ± 0.33 | promoter activity interaction Z-score [5, 22]: 0.391 ± 0.82 | promoter activity interaction Z-score [5, 23]: 0.993 ± 0.59 | promoter activity interaction Z-score [6, 8]: 0.0135 ± 0.086 | promoter activity interaction Z-score [6, 9]: 0.215 ± 0.14 | promoter activity interaction Z-score [6, 10]: 0.301 ± 0.047 | promoter activity interaction Z-score [6, 11]: 0.31 ± 0.33 | promoter activity interaction Z-score [6, 12]: 0.0512 ± 0.26 | promoter activity interaction Z-score [6, 13]: 0.372 ± 0.21 | promoter activity interaction Z-score [6, 14]: 0.172 ± 0.11 | promoter activity interaction Z-score [6, 15]: 0.159 ± 0.19 | promoter activity interaction Z-score [6, 16]: 0.00814 ± 0.044 | promoter activity interaction Z-score [6, 17]: 0.223 ± 0.09 | promoter activity interaction Z-score [6, 18]: 0.122 ± 0.097 | promoter activity interaction Z-score [6, 19]: 0.33 ± 0.46 | promoter activity interaction Z-score [6, 20]: -0.104 ± 0.11 | promoter activity interaction Z-score [6, 21]: 0.322 ± 0.006 | promoter activity interaction Z-score [6, 22]: 0.0248 ± 0.034 | promoter activity interaction Z-score [6, 23]: 0.334 ± 0.73 | promoter activity interaction Z-score [7, 8]: -0.319 ± 1.1 | promoter activity interaction Z-score [7, 9]: -0.0114 ± 0.66 | promoter activity interaction Z-score [7, 10]: -0.444 ± 0.1 | promoter activity interaction Z-score [7, 11]: -0.376 ± 0.46 | promoter activity interaction Z-score [7, 12]: -0.518 ± 0.94 | promoter activity interaction Z-score [7, 13]: -0.427 ± 0.69 | promoter activity interaction Z-score [7, 14]: 0.207 ± 1 | promoter activity interaction Z-score [7, 15]: 0.311 ± 0.35 | promoter activity interaction Z-score [7, 16]: -1.01 ± 0.066 | promoter activity interaction Z-score [7, 17]: 0.539 ± 0.083 | promoter activity interaction Z-score [7, 18]: 0.18 ± 0.021 | promoter activity interaction Z-score [7, 19]: 0.0693 ± 0.34 | promoter activity interaction Z-score [7, 20]: 0.0415 ± 0.077 | promoter activity interaction Z-score [7, 21]: 0.218 ± 0.98 | promoter activity interaction Z-score [7, 22]: -0.252 ± 0.71 | promoter activity interaction Z-score [7, 23]: 0.709 ± 0.36
